Reference: the supplement of paper PMC3334620
Over roughly 33,000 sequences, “E-score (-0.5 to 0.5)” has its median near -0.054; the highest 2% begin near 0.35. The entries come from a sample that favours the highest values as a whole.

Molecular target: T1, Stb5 (UniProt P38699)
T1 sequence: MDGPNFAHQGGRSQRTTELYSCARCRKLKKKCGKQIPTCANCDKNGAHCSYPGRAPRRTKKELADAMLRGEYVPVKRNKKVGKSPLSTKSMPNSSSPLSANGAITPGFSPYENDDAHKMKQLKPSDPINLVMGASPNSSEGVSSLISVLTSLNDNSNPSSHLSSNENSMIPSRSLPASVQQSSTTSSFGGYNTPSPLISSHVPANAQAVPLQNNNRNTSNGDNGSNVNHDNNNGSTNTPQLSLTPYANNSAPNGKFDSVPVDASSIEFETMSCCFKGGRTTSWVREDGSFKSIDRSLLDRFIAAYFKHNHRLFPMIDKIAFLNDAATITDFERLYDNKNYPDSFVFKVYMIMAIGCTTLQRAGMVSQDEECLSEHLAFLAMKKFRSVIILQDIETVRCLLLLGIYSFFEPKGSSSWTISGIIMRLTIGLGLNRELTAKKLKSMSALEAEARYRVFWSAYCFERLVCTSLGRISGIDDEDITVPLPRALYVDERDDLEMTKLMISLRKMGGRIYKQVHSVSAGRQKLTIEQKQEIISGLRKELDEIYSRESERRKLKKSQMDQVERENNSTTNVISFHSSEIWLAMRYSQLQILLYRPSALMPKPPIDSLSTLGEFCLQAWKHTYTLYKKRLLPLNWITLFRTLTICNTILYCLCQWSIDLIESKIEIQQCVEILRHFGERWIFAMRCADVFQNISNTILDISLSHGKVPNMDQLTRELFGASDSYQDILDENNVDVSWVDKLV
Assay: PBM E-score (8-mer binding enrichment) (E-score (-0.5 to 0.5)); higher = stronger / more preferred TF binding
Conditions: protein concentration: 200 nM; construct: GST-full length
Method: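 Universal 'all 10-mer' protein binding microarrays (Agilent AMADID 015681) probed with GST-tagged S. cerevisiae TFs (full-length or DBD) made by in vitro transcription/translation (PURExpress), about 100-200 nM. Bound TF was detected with fluorescent anti-GST. Each ungapped 8-mer (which stands for itself and its reverse complement) is scored by the PBM enrichment score (E-score), a modified Wilcoxon-Mann-Whitney statistic from -0.5 to +0.5, computed with the Universal PBM Analysis Suite. Scale: above 0.35 generally sequence-specific binding.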

Sequence	PBM E-score
ATTCGCGG	0.171
CATCGCCG	0.264
AAATCCGC	0.354
GCCTCCTA	-0.0585
CCGCATTA	0.243
CCCGACCC	0.247
AACCGCGC	0.273
AGCCCGCG	0.334
ATATCCCG	0.275
ACCAAAAG	-0.113
GCGCCGTA	0.253
AATATATT	0.208
AAAGCGGA	0.352
CGCCCGAC	0.33
CCCCGGGG	0.393
GTACTCAA	-0.185
AATGCTGT	-0.0756
CGCAGAAA	-0.114
CGGTAGTC	0.18
AACCGTAG	-0.118
GGGCCTAC	0.066
CCCGACTA	0.312

Sequence	PBM E-score
CGCGGCTA	0.3
CGGTGTAA	0.438
AGGGCATA	-0.0797
AACCCCAT	0.156
TCTGTGCA	-0.195
AACGACAG	-0.205
ACTCTCTA	-0.205
CGGCGGTC	0.355
AAACCTTT	0.0851
GCACCTCA	-0.199
AATGGATA	0.135
ACTCTTTG	-0.24
ACTTGAGC	-0.28
CCGAGGAG	0.0924
CATACCGC	0.307
ACAATGAA	-0.0923
CTCCAGCC	-0.15
AGGACCAA	-0.115
AAATACCG	0.432
CCACCGAG	0.0738
CTTGGGAC	-0.0832
CGGCGTCA	0.384

Sequence	PBM E-score
CTGGGAGA	-0.253
ATAAGGCC	0.359
CCAGCAGC	-0.12
GGGAATAA	0.373
AAAGTATG	-0.172
CTAGCACC	0.336
TACACCTA	-0.109
AGCCGCTG	0.14
GTCCGCTA	0.374
CTTGGCAC	-0.106
ATTACCCG	0.176
TGACGCAA	-0.174
AAACCCCC	0.263
AGACCTTC	-0.109
CGAAGTTC	-0.147
AAGCGGCA	0.344
ACCACTGA	-0.202
ACCGGCAT	0.337
GAACCGCC	0.187
CATCCCGC	0.155
CGGACCAA	0.376
ATAAATCA	-0.129

Sequence	PBM E-score
CGCGGTCC	0.356
CGGCCATA	0.376
GCAAGCCC	0.117
AAAAGCAT	-0.0942
TCCGGACA	0.259
ACGAGCGT	-0.163
AAAACGCC	0.368
ACCTGATA	0.0218
AGTGATAC	-0.128
TCGCGCAA	-0.136
ACGGTGAC	0.297
TGTCCCAA	-0.0294
CCGACGCG	0.378
CGGTAACA	0.36
CGACTCCA	-0.0871
ACAAAGCA	-0.0624
AATACTGA	-0.19
AGATCGGA	0.335
AGTACGAT	-0.165
GAGCGGAC	0.376
